Source: PubChem BioAssay (EPA / NIEHS)
Records with an inconclusive call do not appear. Active and inactive are the calls of the source. How the source made its calls, unless noted: active means hit-call score of the fitted dose curve at least 0.9, where 1 is the maximum; inactive means score below 0.9.

Legend:
[1] = CCTE_Simmons_MITO_basal_resp_rate: CCTE's HepG2 Seahorse XF Respirometric Screening Assay at Basal Respiratory State, Simmons Lab (AID 2284001); conditions: actives raise or lower the signal
Outline: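 Readout is oxygen consumption rate after test compound injection, measured by Seahorse XF in HepG2 cells. Seven concentrations from 125 nM up to 100 uM final are tested, and activity in either direction is fitted against DMSO.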

[2] = CCTE_Simmons_MITO_max_resp_rate: CCTE's HepG2 Seahorse XF Respirometric Screening Assay at Maximal Respiratory State [uncoupled], Simmons Lab (AID 2284002); conditions: actives raise or lower the signal
Outline: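 Maximal respiration in HepG2 cells is recorded as OCR by Seahorse XF following FCCP injection. Compounds span 125 nM–100 uM final; activity is called in either direction against DMSO.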

[3] = CCTE_Simmons_MITO_inhib_resp_rate: CCTE's HepG2 Seahorse XF Respirometric Screening Assay at Inhibited Respiratory State [full ETC block], Simmons Lab (AID 2284006); conditions: actives raise or lower the signal
Outline: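 Seahorse respirometry, HepG2, 72 min total, 6-min mix/measure cycles. Cpd 125 nM–100 uM final ×7, n=3 biological. Sequential FCCP, rotenone/antimycin A; inhibited-respiration OCR, bidirectional fit vs DMSO.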

[4] = CCTE_Simmons_MITO_viability: CellTiter-Glo Viability Assessment for CCTE's HepG2 Seahorse XF Respirometric Screening Assay [post-hoc], Simmons Lab (AID 2284007; active means hit-call score of the fitted dose curve at least 0.9, where 1 is the maximum;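 on AC50: cells exposed to chemical for 90 min before the ATP read; actives lower ATP signal relative to DMSO baseline meaning reduced viability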)
Outline: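 Cytotoxicity readout: ATP quantitation via luciferase in HepG2 cells treated 90 min with seven titrated concentrations (125 nM to 100 uM, final). Curves fitted relative to DMSO negative control, three biological replicates per concentration.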

[5] = CCTE_Harrill_HTTr_Viability_MCF7: CCTE's 6-hour Cell Viability Assessment for the High-Throughput Transcriptomics (HTTr) Platform, in MCF-7 cells cultured in DMEM + 10% fetal bovine serum, Harrill Lab (AID 2284010)
Outline: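 Read-out is propidium iodide gain of signal by high-content imaging, reflecting membrane integrity loss. Measurements are taken 6 h after dosing, eight concentrations per chemical, with DMSO serving as baseline for bidirectional curve fitting.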

DIO1 (gene 1733) = assay: CCTE_GLTED_hDIO1: CCTE's human Deiodinase 1 (DIO1) Inhibition Assay, Great Lakes Toxicology and Ecology Division (GLTED) Lab (AID 2283987; active means hit-call score of the fitted dose curve at least 0.9, where 1 is the maximum;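 further: isolated human DIO1 enzyme in a cell-free setup rather than cells; enzyme activity read as free iodide liberated from substrate via Sandell-Kolthoff colorimetry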)
Outline: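 Cell-free hDIO1 assay, triplicate plates. Absorbance of the Sandell-Kolthoff reaction reports enzyme-liberated iodide; iodinated chemicals or nitrite, iron and thiocyanate may interfere.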

[6] = molecular target: Nucleoli Translocation, AR (gene 367) (UniProt P10275); assay: UPITT_HCI_U2OS_AR_TIF2_Nucleoli_Antagonist: University of Pittsburgh U2OS Androgen Receptor-Transcriptional Intermediary Factor 2 (AR-TIF2) Antagonism High Content Imaging Assay for Nucleoli Translocation (AID 2283997; active means hit-call score of the fitted dose curve at least 0.9, where 1 is the maximum)
Nucleoli Translocation, AR (gene 367), sequence (P10275 whole entry, looked up): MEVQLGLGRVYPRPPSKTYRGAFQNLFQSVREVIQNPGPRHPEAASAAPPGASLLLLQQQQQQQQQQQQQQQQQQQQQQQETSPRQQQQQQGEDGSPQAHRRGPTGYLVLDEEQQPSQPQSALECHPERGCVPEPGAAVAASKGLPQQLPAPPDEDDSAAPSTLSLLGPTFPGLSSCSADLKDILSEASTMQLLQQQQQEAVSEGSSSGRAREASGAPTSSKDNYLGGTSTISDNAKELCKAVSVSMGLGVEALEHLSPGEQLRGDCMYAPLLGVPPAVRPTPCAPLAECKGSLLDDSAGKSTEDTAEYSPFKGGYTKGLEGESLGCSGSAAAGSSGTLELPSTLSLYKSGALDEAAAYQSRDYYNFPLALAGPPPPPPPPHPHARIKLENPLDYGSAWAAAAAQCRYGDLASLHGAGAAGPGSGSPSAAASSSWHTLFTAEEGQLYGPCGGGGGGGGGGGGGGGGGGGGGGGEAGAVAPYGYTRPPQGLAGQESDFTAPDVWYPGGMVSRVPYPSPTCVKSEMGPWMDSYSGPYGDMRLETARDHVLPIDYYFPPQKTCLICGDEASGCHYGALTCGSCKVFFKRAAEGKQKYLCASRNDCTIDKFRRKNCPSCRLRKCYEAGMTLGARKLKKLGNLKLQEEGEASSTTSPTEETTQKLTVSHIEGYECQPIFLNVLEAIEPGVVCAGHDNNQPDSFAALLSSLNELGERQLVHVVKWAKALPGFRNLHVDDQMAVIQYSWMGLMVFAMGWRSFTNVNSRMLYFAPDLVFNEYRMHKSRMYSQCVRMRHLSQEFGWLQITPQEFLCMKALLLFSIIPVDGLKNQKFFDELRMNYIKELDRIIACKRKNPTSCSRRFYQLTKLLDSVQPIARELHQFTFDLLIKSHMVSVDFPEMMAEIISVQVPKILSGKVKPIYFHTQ
Outline: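 An antagonist-mode imaging screen: engineered U2OS (AR-RFP, TIF2-GFP) exposed to 20 uM compound, 0.2% DMSO. Activity reflects nucleolar red fluorescence change relative to DHT baseline.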

[7] = molecular target: Nucleoli Translocation, AR (gene 367) (UniProt P10275); assay: UPITT_HCI_U2OS_AR_TIF2_Nucleoli_Agonist: University of Pittsburgh U2OS Androgen Receptor-Transcriptional Intermediary Factor 2 (AR-TIF2) Agonism High Content Imaging Assay for Nucleoli Translocation (AID 2283998; active means hit-call score of the fitted dose curve at least 0.9, where 1 is the maximum)
Outline: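 Red-tagged human androgen receptor co-expressed with GFP-tagged TIF2 serves as the binding reporter. Primary testing used 20 uM final (0.2% DMSO); follow-up dose response covered 0.195 to 50 uM final (0.5% DMSO).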

[8] = molecular target: Ratio of Nucleoli Translocation and Cytoplasm, AR (gene 367) (UniProt P10275); assay: UPITT_HCI_U2OS_AR_TIF2_Nucleoli_Cytoplasm_Ratio_Antagonist: University of Pittsburgh U2OS Androgen Receptor-Transcriptional Intermediary Factor 2 (AR-TIF2) Antagonism High Content Imaging Assay for Ratio of Nucleoli Translocation and Cytoplasm (AID 2283999; active means hit-call score of the fitted dose curve at least 0.9, where 1 is the maximum;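 further: antagonists lower the DHT-driven ratio of nucleolar to cytoplasmic red signal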)
Ratio of Nucleoli Translocation and Cytoplasm, AR (gene 367), sequence (P10275 whole entry, looked up): as above
Outline: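 Compounds were added to U2OS cells carrying red-fluorescent AR and green-fluorescent TIF2, first at 20 uM, with hits confirmed in triplicate and titrated from 0.195 to 50 uM. Nucleolar versus cytoplasmic AR-RFP fluorescence was then quantified by imaging, with analysis relative to DHT.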

[9] = molecular target: Ratio of Nucleoli Translocation and Cytoplasm, AR (gene 367) (UniProt P10275); assay: UPITT_HCI_U2OS_AR_TIF2_Nucleoli_Cytoplasm_Ratio_Agonist: University of Pittsburgh U2OS Androgen Receptor-Transcriptional Intermediary Factor 2 (AR-TIF2) Agonism High Content Imaging Assay for Ratio of Nucleoli Translocation and Cytoplasm (AID 2284000; active means hit-call score of the fitted dose curve at least 0.9, where 1 is the maximum;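 further: hits raise the red nucleolar to cytoplasm ratio above vehicle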)
Outline: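 Primary screen at 20 uM final (0.2% DMSO), then triplicate confirmation and dose-response from 0.195 to 50 uM final (0.5% DMSO). Cells: U2OS with AR-RFP and TIF2-GFP. Endpoint is the nucleoli/cytoplasm red-fluorescence ratio, gain-of-signal vs DMSO.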

[10] = CCTE_Harrill_HTTr_Viability_PRF_DMEM_12hr: (Pilot) CCTE's 12-hour Cell Viability Assessment for the High-Throughput Transcriptomics (HTTr) Platform, in MCF-7 cells cultured in phenol red-free DMEM + 10% charcoal-stripped fetal bovine serum, Harrill Lab (AID 2283977)
Outline: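 Membrane integrity was scored via propidium iodide dye exclusion imaging, fitted in both directions relative to DMSO. Compounds ran as eight-point dilutions for 12 hours on MCF-7 grown in phenol red-free DMEM plus 10% charcoal-stripped serum.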

[11] = CCTE_Harrill_HTTr_Viability_PRF_DMEM_24hr: (Pilot) CCTE's 24-hour Cell Viability Assessment for the High-Throughput Transcriptomics (HTTr) Platform, in MCF-7 cells cultured in phenol red-free DMEM + 10% charcoal-stripped fetal bovine serum, Harrill Lab (AID 2283980)
Outline: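 Propidium iodide exclusion imaged at 24 h after dosing scores viability; cells were MCF-7 grown in phenol red-free DMEM plus 10% charcoal-stripped serum, tested in eight concentrations, fitted in both directions against DMSO.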

[12] = CCTE_Harrill_HTTr_Apoptosis_DMEM_6hr: (Pilot) CCTE's 6-hour Apoptosis Assessment for the High-Throughput Transcriptomics (HTTr) Platform, in MCF-7 cells cultured in DMEM + 10% fetal bovine serum, Harrill Lab (AID 2283981)
Outline: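 MCF-7 cells grown in DMEM + 10% FBS were exposed for 6 hours to an eight-point dilution series. CellEvent Caspase 3/7 Green signal was imaged; activity fitted bidirectionally against DMSO.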

[13] = CCTE_Harrill_HTTr_Apoptosis_DMEM_12hr: (Pilot) CCTE's 12-hour Apoptosis Assessment for the High-Throughput Transcriptomics (HTTr) Platform, in MCF-7 cells cultured in DMEM + 10% fetal bovine serum, Harrill Lab (AID 2283982)
Outline: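 Caspase-3/7 activity was measured by high-content imaging (CellEvent Caspase 3/7 Green) after a 12-hour exposure of MCF-7 cells grown in DMEM with 10% FBS. Eight-point concentration series, fitted bidirectionally against vehicle.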

[14] = CCTE_Harrill_HTTr_Apoptosis_DMEM_24hr: (Pilot) CCTE's 24-hour Apoptosis Assessment for the High-Throughput Transcriptomics (HTTr) Platform, in MCF-7 cells cultured in DMEM + 10% fetal bovine serum, Harrill Lab (AID 2283983)
Outline: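 Caspase-3/7 activity read by high-content imaging (CellEvent Green reagent) 24 h after dosing. MCF-7 cells grown in DMEM with 10% FBS received an eight-point concentration series; fits were bidirectional versus DMSO.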

[15] = CCTE_Harrill_HTTr_Apoptosis_PRF_DMEM_6hr: (Pilot) CCTE's 6-hour Apoptosis Assessment for the High-Throughput Transcriptomics (HTTr) Platform, in MCF-7 cells cultured phenol red-free DMEM + 10% charcoal-stripped fetal bovine serum, Harrill Lab (AID 2283984)
Outline: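 Caspase-3/7 activity (CellEvent Green) read by high-content imaging 6 h after dosing, eight concentrations. Cells: MCF-7, phenol red-free DMEM with 10% charcoal-stripped serum. Curves fit both directions against DMSO.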

[16] = CCTE_Harrill_HTTr_Apoptosis_PRF_DMEM_24hr: (Pilot) CCTE's 24-hour Apoptosis Assessment for the High-Throughput Transcriptomics (HTTr) Platform, in MCF-7 cells cultured in phenol red-free DMEM + 10% charcoal-stripped fetal bovine serum, Harrill Lab (AID 2283986)
Outline: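 Eight concentrations tested for 24 h on MCF-7 grown in charcoal-stripped serum, phenol red-free DMEM. High content imaging of CellEvent Caspase 3/7 Green signal gives apoptosis read-out, fitted both ways relative to DMSO.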

[17] = CCTE_Shafer_MEA_acute_spike_number: CCTE's Neural Acute Assay for Total Number of Spikes, Shafer Lab (AID 2284008);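 on AC50: curve fitted for decrease in spike count so AC50 reflects inhibitors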
Outline: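 Cortical neurons from rat, matured to DIV 13 or 15 on microelectrode arrays, are recorded at 37 C before and during 40-min exposure to 0.03-40 uM compound. Wells need >/= 10 active electrodes.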

[18] = CCTE_Shafer_MEA_acute_firing_rate_mean: CCTE's Neural Acute Assay for Mean Firing Rate, Shafer Lab (AID 2284009);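 further: analyzed for loss of signal so actives lower firing rate relative to DMSO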
Outline: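 Spontaneous spiking of primary rat cortical networks, DIV 13/15, 37 C. Compound 0.03-40 uM, n ≥3 wells; 40 min baseline vs 40 min treated. Endpoint fitted in loss-of-signal direction against DMSO.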

[19] = TOX21_TR_RXR_BLA_Antagonist_Followup_viability: Viability Assessment in the Tox21 Thyroid Hormone Receptor beta Retinoid X Receptor alpha (RXRa) Antagonism Beta-lactamase (BLA) Follow-Up Assay (AID 2283979; active means hit-call score of the fitted dose curve at least 0.9, where 1 is the maximum)
Outline: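 RXRa-UAS-bla HEK293T cells seeded 2,500/well in phenol red-free DMEM with 2% charcoal-stripped FBS, attached 5 h, then exposed to compounds at 11 concentrations in triplicate for 16 h at 37C/5% CO2. Viability read by CellTiter-Glo ATP luminescence; bidirectional fit versus DMSO.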

Measured: AC50

CC(C)(O)c1ccc(CNC(=O)c2cccnc2Oc2ccc(F)cc2)cc1
active: [2] 18.6 µM
inactive: [1] | [3] | [4] | [5]

CCCCCCCCCCCCCCOS(=O)(=O)O
active: DIO1 (gene 1733) 85.7 µM
inactive: [5]

NCCOCCOCCN
inactive: [6] | [7] | [8] | [9] | [5]

Cc1c(C)c2c(c(C)c1O)CCC(C)(COc1ccc(CC3SC(=O)NC3=O)cc1)O2 (stereo unspecified)
active: DIO1 (gene 1733) 85.9 µM | [1] 3.22 µM | [2] 7.83 µM | [4] 8.43 µM | [17] 3.97 µM | [18] 3.97 µM
not listed: [5] | [6] | [19]
inactive: all other assays above

O=C1CCCCC1
inactive: [6] | [7] | [9] | [5]

CC(C)OC(=O)C(C)(C)Oc1ccc(C(=O)c2ccc(Cl)cc2)cc1
active: [1] 30.5 µM | [2] 37.2 µM
not listed: [3] | [4] | DIO1 (gene 1733) | [9] | [17] | [18] | [19]
inactive: all other assays above

Nc1nc(Cl)nc2c1ncn2[C@H]1C[C@H](O)[C@@H](CO)O1
inactive: [10] | [19] | [11] | [12] | [13] | [14] | [15] | [16]

C#CC(O)C(CC)CCCC (stereo unspecified)
active: [6] 22.5 µM | [8] 14.8 µM
inactive: [7] | [9]

C/C=C/c1ccc(OC)cc1
inactive: [17] | [18]

CC(=O)O[C@]1(C(C)=O)CC[C@H]2[C@@H]3C=C(Cl)C4=CC(=O)[C@@H]5C[C@@H]5[C@]4(C)[C@H]3CC[C@@]21C
active: [1] 29 µM | [2] 28.1 µM | [4] 23 µM
inactive: [10] | [11] | [12] | [13] | [14] | [15] | [16] | [3] | [5]

O=Cc1ccccc1C=O
active: DIO1 (gene 1733) 49.3 µM
inactive: [6] | [7] | [8]

Cc1ccc(C(C)(C)C)c(O)c1
inactive: [2] | [3] | [4] | [18]
active: [1] 44.6 µM | [17] 10.3 µM

CCCCCCCCCC[N+](C)(C)[O-]
inactive: [6] | [7] | [8] | [9]
